Rows were chosen to be rich in hits. Some 10% of all compounds tested hit in one or more screens of this group.
Pf growth 48h = inhibits P. falciparum growth in the first generation, 48 h. Potency, µM (top dose mostly 28.7 µM), hits mostly inhibitors. 310,000 tested, 5.9% active. P. falciparum luciferase growth in erythrocytes, 48 h
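In quantitative HTS format, infected erythrocytes bearing luciferase-reporter parasites were treated for a single generation at 37 C. Luminescence after adding detection reagent served as the growth measure.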
NS1 inh = blocks influenza NS1 protein function | Potency, µM (top dose mostly 46.1 µM) | 270,000 tested, 0.4% active; calls by dose curve; further: actives are rising curves; nearly all actives have a fitted effect of over 50% in size
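Compounds were scored for reversing the slow growth caused by influenza A NS1 in S. cerevisiae, measured by optical density at 600 nm. Assay medium contained 2% galactose at pH 6.0; NS1-free yeast of the same strain were the positive control.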
Pf growth 96h = P. falciparum growth inhibition at 96 hour, primary screen for plastid delayed-death inhibitors; P. falciparum luciferase reporter growth, 96 h; Potency, µM (top dose mostly 28.7 µM), hits mostly inhibitors; 320,000 tested, 6.9% active; AID 504834
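Delayed-death screen, second-generation endpoint: infected erythrocytes, 2% hematocrit, 0.05% parasitemia final; 96 hours at 37 C, 5% CO2; luciferase detection reagent; luminescence decrease equals reduced growth.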
SARS PLpro yeast = inhibitors of SARS-CoV papain-like protease in yeast | S. cerevisiae expressing SARS-CoV PLpro, growth rescue | Potency, µM (series often up to 32.9 µM), actives largely listed as activators | 330,000 tested, 0.19% active | AID 485353; calls by dose curve; further: nearly all actives have a fitted effect of over 55% in size
Hits are given with their value; - = inactive; ? = inconclusive; . = no result given. Unless noted, the call rests on the fitted dose curve; in most records, active means well fitted inhibition curve with a large enough effect; inconclusive means small, poorly fitted or top-dose-only effect, or another doubt; inactive means no such curve, though single readings can be large or run the other way.

SMILES	Pf growth 48h	NS1 inh	Pf growth 96h	SARS PLpro yeast
C/C(=N\NC(=O)c1ccc2c(c1)OCO2)c1cccnc1	-	-	-	-
CCCCNc1c(-c2ccc(OC)c(SC3CCCCC3)c2)nc2cnccn12	10µM	.	9.3µM	-
CCCOc1cccc(C(=O)NCCNC(=O)c2ccco2)c1	-	-	-	-
Cc1cc(-c2cc(C(=O)NCc3ccccc3)on2)nc(S(C)(=O)=O)n1	?	-	?	-
CC(Cc1ccccc1Sc1ccccc1O)N(C)C (stereo not drawn)	.	-	3.7µM	-
Cc1cc(C)nc(/N=C(\N)Nc2ccc(S(=O)(=O)Nc3nccc(C)n3)cc2)n1	-	-	4.15µM	-
Cc1ccc(C)c(S(=O)(=O)NCc2ccc(C(=O)N3CCCCC3C)cc2)c1 (stereo not drawn)	.	-	4.1µM	-
O=C(O)c1ccc(S(=O)(=O)N2CCC(c3nc(-c4ccccc4Cl)no3)CC2)cc1	-	-	9.3µM	-
CC(C)Cn1cc(C(=O)NC2CCN(Cc3ccccc3)CC2)c2c3ccccc3n(C)c2c1=O	2.62µM	-	?	-
CCOc1ccc(-c2n[nH]c(C)c2-c2ccccc2OC)c(O)c1	3.29µM	-	-	-
CCCc1nn2c(=O)cc(CSCC(=O)Nc3cccc(OC)c3)nc2s1	-	-	-	-
Fc1cc(F)c(C2SCCN2C(=S)Nc2cccc(C(F)(F)F)c2)c(F)c1 (stereo not drawn)	?	-	2.9µM	-
CC(C)N(Cc1nccn1C)C(=O)CC1C(=O)NCCN1Cc1ccc(F)c(F)c1 (stereo not drawn)	-	-	-	-
O=C(CNC(=O)c1ccc([N+](=O)[O-])cc1)N/N=C\c1ccc(OC(=O)c2ccccc2)cc1	?	-	.	-
N#Cc1ccsc1NC(=O)C1CCCN1S(=O)(=O)c1cccs1 (stereo not drawn)	?	.	-	-
Cc1ccccc1C(=O)N1CCCN(C(=O)c2ccccc2C)CC1	-	-	?	-
COCCn1c(SCc2nc(N)nc(Nc3ccccc3C)n2)nc2ccccc2c1=O	-	-	?	-
O=C1NC(=S)S/C1=C1\Sc2ccccc2N1CCCS(=O)(=O)O	-	-	7.38µM	-
O=C(c1ccco1)N1CCN(Cc2cc(=O)oc3cc(O)ccc23)CC1	-	.	?	-
CCOc1ccc(S(=O)(=O)N2CCCCC2)cc1NC(=O)Cc1cccc(C(F)(F)F)c1	?	.	9.3µM	-
CSc1ccccc1C(=O)NCCc1ccc(S(=O)(=O)N2CCCCC2)cc1	5.22µM	-	.	-
Cc1ccc(CNCC2CCCO2)o1 (stereo not drawn)	-	-	13µM	-
CCOc1cccc(/C=C/c2ccc3cccc(O)c3n2)c1OC	?	-	?	-
C1CCCC(N2CCNCC2)CC1	-	-	2.94µM	-
CCCc1cc2c(=O)c(-c3ccccn3)coc2cc1OC	-	-	-	-
SMILES	Pf growth 48h	NS1 inh	Pf growth 96h	SARS PLpro yeast
CC(=O)Nc1cccc(NC(=O)c2ccco2)c1	-	-	?	-
O=C(O)[C@H](Cc1ccccc1)Nc1ccc([N+](=O)[O-])cn1	-	-	-	-
NS(=O)(=O)c1ccc(NC(=S)N2CCC(Cc3ccccc3)CC2)cc1	-	-	-	-
COc1c(C)cc(C(=O)C2CCCN(S(=O)(=O)N(C)C)C2)cc1C (stereo not drawn)	-	-	2.9µM	-
CCN(Cc1cccs1)C(=O)CN1C(=O)NC2(CCCc3ccccc32)C1=O (stereo not drawn)	-	.	-	-
CCn1ccnc1CN1CCCC(C(=O)c2ccc3cc(OC)ccc3c2)C1 (stereo not drawn)	2.9µM	-	?	-
N#C/C(=C\c1c(F)cccc1Cl)C(=O)NC1CC1	-	-	13µM	-
Cc1cccc(-n2nc(CC#N)c(C#N)c2N)c1	-	.	-	-
Nc1c(C(=O)NCCN2CCOCC2)c2nc3ccccc3nc2n1Cc1ccccc1	?	-	?	-
CCOC(=O)C1(C(C)(C)CC)CC(CSc2nc3ccccc3[nH]2)OC1=O (stereo not drawn)	8.28µM	-	-	-
CCOc1ccc(NC(=O)CNC(=O)c2nn(-c3ccc(OC)cc3)c(=O)c3ccccc23)cc1	9.28µM	-	-	-
Fc1ccc(-[n+]2nc(Nc3ccccc3)sc2-c2c3ccccc3cc3ccccc23)cc1	?	.	?	-
NS(=O)(=O)c1ccc(CCNC(=O)/C=C/c2ccccc2[N+](=O)[O-])cc1	-	.	-	-
CC1CCCN(C(=O)CCS(=O)(=O)c2ccc3c(c2)NC(=O)C(C)S3)C1 (stereo not drawn)	-	-	-	-
COC(=O)C1CC23C=CCN4CCC5(c6ccccc6NC15C2C)C43 (stereo not drawn)	1.5µM	-	-	-
OC(CN1CCN(c2ccccc2Cl)CC1)c1ccccc1 (stereo not drawn)	?	-	?	-

Assay outcomes (PubChem BioAssay)
